A selection: hits, their analogues and other compounds. The true share with any hit is near 6%.
D3 ag: activates the human D3 dopamine receptor. max activation, %. D3R DiscoveRx beta-arrestin cells, luminescence, 90 min. hit rate 0.58% among 410,000; in the data active = max activation above about 30%; note: 0% is about no effect
Target sequence (P35462 whole entry, looked up): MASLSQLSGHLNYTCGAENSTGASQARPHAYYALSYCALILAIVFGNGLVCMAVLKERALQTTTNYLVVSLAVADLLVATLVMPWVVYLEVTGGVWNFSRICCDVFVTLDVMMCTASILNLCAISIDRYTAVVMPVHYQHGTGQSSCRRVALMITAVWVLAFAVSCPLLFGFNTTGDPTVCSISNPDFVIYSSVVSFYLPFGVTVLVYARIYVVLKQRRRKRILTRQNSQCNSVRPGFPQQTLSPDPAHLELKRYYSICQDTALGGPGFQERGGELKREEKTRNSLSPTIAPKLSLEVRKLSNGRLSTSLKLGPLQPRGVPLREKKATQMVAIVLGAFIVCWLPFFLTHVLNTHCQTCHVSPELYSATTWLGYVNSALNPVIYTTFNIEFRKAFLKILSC
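Agonist mode: compounds and dopamine controls were applied to plated cells for 90 min at 37 degrees C after an overnight attachment at 1500 cells/well. Luminescent read-out followed 30 - 60 minutes at room temperature with DiscoveRx detection reagent.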
D1 antag: human D1 dopamine receptor antagonism. HEK293 TREx D1 cells, calcium flux, dopamine EC80; hits give low values. activity change, negative = inhibition, % at 10 µM. hit rate 3.2% among 360,000. AID 504652. P21728; in the data active = activity change below about -30%; note: % is set by controls: 0 for no effect and ±100 for the full control effect
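Calcium flux readout: force-coupled, inducible Hek293 Trex D1 line, cells induced overnight at 30 C with tetracycline, dye-loaded 30–90 min at RT. Antagonism scored against EC80 dopamine challenge given 180 s after compound.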
D3 antag: antagonists of human D3 dopamine receptor. max response, negative = inhibition, %. AID 652054. hit rate 2.5% among 360,000. D3R cells, DiscoveRx beta-arrestin luminescence, antagonist mode; hits give low values. P35462; in the data active = max response below about -50%; note: % is set by controls: 0 for no effect and ±100 for the full control effect
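Cells plated overnight at 1500 cells/well, then exposed to library compounds with dopamine controls for 90 minutes at 37 degrees C. DiscoveRx reagent added for 30–60 minutes at room temperature; luminescence read, quantitative HTS format.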
D1 ag: activates the human D1 dopamine receptor; P21728; HEK293 T-REx D1 cells, calcium flux, agonist mode; activation, % at 2 µM; hit rate 1% among 360,000; in the data active = activation above about 30%; note: 0% is about no effect
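Inducible HEK293 T-REx D1 cells, force-coupled to calcium signalling, were plated at 4000 cells/well with tetracycline and held overnight at 30 C. After no-wash calcium dye loading, compound-evoked calcium rise over 180 s flagged agonists.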
D1 potentiator: human D1 dopamine receptor positive modulation | potentiation, % at 10 µM | AID 504651 | hit rate 0.036% among 360,000 | HEK293 TREx D1 cells, calcium flux, dopamine EC20 potentiation | P21728; in the data active = potentiation above about 30%; note: 0% is about no effect
An asterisk follows results filed as active; ? = inconclusive; nt = no result shown; ! = not active in a repeat.

SMILES | D3 ag | D1 antag | D3 antag | D1 ag | D1 potentiator
Oc1ccc(Br)cc1/C=N/NC(=S)NCCc1ccccc1 | 5 | 17 | -19 | 3 | -9
CCC(Sc1ccc2nnc(-c3ccc(F)cc3)n2n1)C(=O)OC (stereo not drawn) | -18 | 7 | -75* | -3 | 1
CCCCNC(=O)c1cnc2c(-c3ccc(OCC)c(OCC)c3)c(C)nn2c1-c1ccccc1 | -11 | 15 | nt | 1 | -2
COc1ccc(OC)c(NC(=O)CSc2ncc3c(n2)-c2ccccc2N(C)S3(=O)=O)c1 | 3 | -2 | nt | 1 | 3
Cc1ccc(S(=O)(=O)N2CCN(Cc3ccc4c(c3)OCO4)CC2)cc1 | -31 | 6 | nt | -2 | -2
O=C(OCCN1C(=O)c2ccccc2C1=O)c1cc(S(=O)(=O)N2CCOCC2)ccc1Cl | -1 | -21 | 0 | 1 | -2
Cc1ccc2oc(-c3cc(NC(=O)c4ccco4)ccc3Cl)nc2c1 | -1 | -39* | nt | -2 | -1
Cc1ccc(C(C)C)c(OCCNCCc2ccccc2)c1 | -23 | -1 | ? | 58* | 21
CCN(Cc1ccccc1)C(=O)COC(=O)c1cc(S(=O)(=O)Nc2c(C)n(C)n(-c3ccccc3)c2=O)ccc1C | 12 | -2 | 0 | 2 | -7
C/C(=N\NC(=O)C1CC1)c1ccc(NC(=O)c2ccc(Br)o2)cc1 | nt | 0 | nt | 1 | -3
CC(C)(C)c1ccc(S(=O)(=O)NC(=O)C2(C)CCN2C(=O)c2cccc3ccccc23)cc1 (stereo not drawn) | 8 | nt | 0 | nt | nt
COc1ccccc1N1CCN(C(CNC(=O)C(=O)NCCCN(C)C)c2cccnc2)CC1 (stereo not drawn) | 2 | -21 | nt | 4 | -5
Cc1ccc(OCCC(=O)OCC(=O)NCCc2ccccc2)cc1 | -1 | 16 | 6 | 0 | -1
COCc1cc(C)nc(SCc2ccc(Cl)cc2)c1C#N | 9 | -32* | 0 | 36* | -3
CC(C)C[C@@H](CN)NC(=O)c1nc[nH]c1C(=O)N[C@@H](C)C(=O)CNC[C@H](CC(C)C)NC(=O)c1nc[nH]c1C(=O)N[C@@H](CC(=O)O)C(=O)O | 0 | nt | -24 | nt | nt
CCOC(=O)CSc1nc2ccccc2c(=O)n1-c1cccc(C)c1 | -8 | -18 | nt | 0 | -1
O=C(NC1CCCc2c1cnn2-c1ccccc1F)c1ccccn1 (stereo not drawn) | -3 | -38* | -16 | 11 | -3
CC(=O)c1cccc(NC(=O)C2=CC(c3ccc4c(c3)OCO4)=NS(=O)(=O)N2C)c1 | -21 | -10 | -62* | 2 | -1
OCCC1CN(Cc2ccc(F)cc2)CCN1CCc1ccccc1 (stereo not drawn) | -26 | -28 | -25 | 5 | -9
COc1ccc(CCNc2ccc(C(CC(N)=O)NC(=O)c3ccc(Br)cc3)cc2[N+](=O)[O-])cc1 (stereo not drawn) | -24 | 3 | -68* | 2 | 0
O=C(NC1CCCC1)C1c2ccccc2OCC(=O)N1Cc1ccccn1 (stereo not drawn) | -16 | nt | -58* | nt | nt
OC(c1ccccc1)(c1ccccc1)c1nccc2ccccc12 | -3 | nt | -19 | nt | nt
COc1ccccc1OC(=O)c1cc2ccccc2oc1=O | 4 | 4 | -5 | -4 | -4
C[C@@H]1CN([C@@H](C)CO)S(=O)(=O)c2ccc(Br)cc2O[C@H]1CN(C)C(=O)Nc1ccc(C(F)(F)F)cc1 | -4 | nt | -11 | nt | nt
Cc1ccc(S(=O)(=O)N2CCN(C(=O)c3ccc(OCc4c(C)noc4C)cc3)CC2)cc1 | -3 | -1 | 27 | 2 | -5
SMILES | D3 ag | D1 antag | D3 antag | D1 ag | D1 potentiator
CCN(CC)S(=O)(=O)c1ccc(C)c(C)c1 | 5 | 1 | 25 | 0 | 0
COc1ccc(/C=C2/SC(=S)N(NS(=O)(=O)c3ccccc3)C2=O)cc1 | 16 | 3 | -8 | -4 | 4
O=C(C1CCC(CNS(=O)(=O)c2cccc3nsnc23)CC1)N1CC=C(c2ccccc2)CC1 (stereo not drawn) | 60* | 2 | 179 | 8 | -5
OCC1(Cc2ccc(Cl)cc2)CCN(Cc2ccccc2F)CC1 | -20 | 2 | ? | 7 | 2
Cn1cc(CN2CCc3ccccc3C2)c2ccccc21 | -28 | 0 | -95* | 1 | 0
Cc1cc(C)n(-c2nc3cc(Cl)c(Cl)cc3nc2Nc2c(C)cccc2C)n1 | 9 | 0 | nt | 2 | -1
O=C(O)c1cc2cc(F)ccc2[nH]1 | 12 | 4 | 11 | 44*! | 0
COc1ccc(N2C(=O)C3ON(C4SC(=S)N(C)C4(C)C)C(c4ccc([N+](=O)[O-])cc4)C3C2=O)cc1 (stereo not drawn) | -8 | 0 | -65* | 3 | 4
